Source: PubChem BioAssay (NCATS)
Records with an inconclusive call do not appear. Values without a mark were called inactive. Calls of active or inactive are those of the source. Calls follow the shape of the dose curve; as a rule, active = well fitted cell-killing curve with a large enough effect; inconclusive = small, poorly fitted or top-dose-only effect, or effect the other way; inactive = flat fitted curve, though single readings scatter.

What follows are compounds tested on Es-2 (assay: Primary qHTS to identify gynecologic anti-cancer compounds using libraries of approved drugs and bioactive compounds (AID 1345084; also: nearly all actives have a fitted effect of over 55% in size)). Details: Gynecologic cancer cell panel viability, ATPlite luminescence, 48 h; series mostly up to 57.5 µM; activity change, negative = cytotoxicity: at the top concentration.
Method in brief: (§1)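 ATP-based viability (ATPlite), 1,000 cells/well, 16 h pre-incubation, 48 h compound at 37 C, 5% CO2, 15 min RT before read.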
% is scaled to controls: 0 for no effect and ±100 for the full control effect; potency is read from the fitted curve at half-maximal effect.

Compound | activity change, negative = cytotoxicity | Potency
N#C/C(=C1\SCC(c2ccccc2Cl)S1)n1ccnc1 (centres undefined) | -9.75% | –
COc1ccc(C(=O)c2ccccc2O)c(O)c1 | 2.67% | –
CCC1NC(=O)c2cc(S(N)(=O)=O)c(Cl)cc2N1 (centres undefined) | -0.273% | –
OC1C(O)C(O)C(O)C(O)C1O (centres undefined) | 0.244% | –
OC(C#CCN1CCCC1)(c1ccccc1)c1ccccc1 | -13.7% | –
COc1ccc(C(=O)c2ccccc2)c(O)c1 | 0.431% | –
CCC(Cc1c(I)cc(I)c(N)c1I)C(=O)O (centres undefined) | -0.508% | –
CN(Cc1ccc(C(C)(C)C)cc1)Cc1cccc2ccccc12 | -4.45% | –
COP(=O)(OC)OC(c1ccc(Cl)cc1)P(=O)(OC)OC (centres undefined) | 0.964% | –
Nc1nc(N)c(-c2ccccc2)s1 | 9.17% | –
CO[C@]12C[C@@H](COC(=O)c3cncc(Br)c3)CN(C)[C@@H]1Cc1cn(C)c3cccc2c13 | 11.9% | –
CCN[C@@H]1C[C@H](N)[C@@H](OC2OC(CN)=CCC2N)[C@H](O)[C@H]1O[C@H]1OC[C@](C)(O)[C@H](NC)[C@H]1O (some centres undefined) | 9.29% [at 0.462 µM] | –
CCOC(=O)c1ccc(N)cc1 | -0.767% | –
CN(C)CCC[C@@]1(c2ccc(F)cc2)OCc2cc(C#N)ccc21 | -1.87% | –
CCCCCCCCCCCCCCCC(=O)O | -5.33% | –
CCC1Nc2cc(Cl)c(S(N)(=O)=O)cc2S(=O)(=O)N1 (centres undefined) | 8.57% | –
NC(N)=NN=C(/C=C/c1ccc([N+](=O)[O-])o1)/C=C/c1ccc([N+](=O)[O-])o1 | – | 31.6 µM (active)

Compound | activity change, negative = cytotoxicity | Potency
CN1CCN(c2c(F)cc3c(=O)c(C(=O)O)cn4c3c2SCC4)CC1 | 4.64% | –
CNCCc1ccccn1 | -9.94% | –
CC(=O)NCCCCCC(=O)O | 1.14% | –
CCCc1ncc(C[n+]2ccccc2C)c(N)n1 | -0.271% | –
CC(C)(C)CC(C)(C)c1ccc(O)c(-n2nc3ccccc3n2)c1 | -4.39% | –
CCN(CC)CCNC(=O)COc1ccc(OC)cc1 | -2.22% | –
COc1cc(C(=O)N2CCCCCCC2)cc(OC)c1OC | -2.32% | –
CCOC(=O)C(C#N)=C(c1ccccc1)c1ccccc1 | -5.59% | –
CC[N+](C)(CC)CCOC(=O)C(O)(c1ccccc1)C1CCCCC1 (centres undefined) | 0% | –
C[C@@H](O)[C@H]1C(=O)N2C(C(=O)O)=C(S[C@@H]3CN[C@H](CNS(N)(=O)=O)C3)[C@H](C)[C@H]12 | -1.26% | –
CC(C)(C)NC[C@H](O)COc1nsnc1N1CCOCC1 | 5.11% | –
CC(=O)O[C@H]1C[C@@H]2CC[C@@H]3[C@H](CC[C@@]4(C)[C@H]3C[C@H]([N+]3(C)CCCCC3)[C@@H]4OC(C)=O)[C@@]2(C)C[C@@H]1N1CCCCC1 | 0.586% | –
CCCN(CCC)S(=O)(=O)c1ccc(C(=O)O)cc1 | -0.87% | –
CC(C)(C)NCC(O)COc1cccc2c1C[C@H](O)[C@H](O)C2 (some centres undefined) | -0.652% | –
NC(=O)C1(N2CCCCC2)CCN(CCCC(=O)c2ccc(F)cc2)CC1 | 9.64% | –
CC(=O)Nc1ncc([N+](=O)[O-])s1 | 7.12% | –
FC1(F)C(F)(F)C(F)(F)C2(F)C(F)(F)C(F)(F)C(F)(F)C(F)(F)C2(F)C1(F)F (centres undefined) | -1.87% | –

Each compound was assayed on HeLa in the same assay as above. Details: Gynecologic cancer cell panel viability, ATPlite luminescence, 48 h; series mostly up to 57.5 µM; activity change, negative = cytotoxicity: at the top concentration.
Method in brief: as §1

Compound | activity change, negative = cytotoxicity | Potency
COc1ccc(C(=O)c2ccccc2O)c(O)c1 | -5.89% | –
CCC1NC(=O)c2cc(S(N)(=O)=O)c(Cl)cc2N1 (centres undefined) | 9.7% | –
OC1C(O)C(O)C(O)C(O)C1O (centres undefined) | 7.46% | –
OC(C#CCN1CCCC1)(c1ccccc1)c1ccccc1 | 1.78% | –
COc1ccc(C(=O)c2ccccc2)c(O)c1 | -1.43% | –
CCC(Cc1c(I)cc(I)c(N)c1I)C(=O)O (centres undefined) | 7.6% | –
CN(Cc1ccc(C(C)(C)C)cc1)Cc1cccc2ccccc12 | 3.15% | –
COP(=O)(OC)OC(c1ccc(Cl)cc1)P(=O)(OC)OC (centres undefined) | -7.79% | –
Nc1nc(N)c(-c2ccccc2)s1 | -2.24% | –
CO[C@]12C[C@@H](COC(=O)c3cncc(Br)c3)CN(C)[C@@H]1Cc1cn(C)c3cccc2c13 | 8.3% | –
O=C(NCCc1c[nH]c2ccccc12)c1cccnc1 | -9.87% | –
CCN[C@@H]1C[C@H](N)[C@@H](OC2OC(CN)=CCC2N)[C@H](O)[C@H]1O[C@H]1OC[C@](C)(O)[C@H](NC)[C@H]1O (some centres undefined) | 15.4% [at 0.462 µM] | –
CCOC(=O)c1ccc(N)cc1 | -9.76% | –
CN(C)CCC[C@@]1(c2ccc(F)cc2)OCc2cc(C#N)ccc21 | 10% | –
CCCCCCCCCCCCCCCC(=O)O | -11.8% | –
CCC1Nc2cc(Cl)c(S(N)(=O)=O)cc2S(=O)(=O)N1 (centres undefined) | 14.6% | –
NC(N)=NN=C(/C=C/c1ccc([N+](=O)[O-])o1)/C=C/c1ccc([N+](=O)[O-])o1 | – | 22.4 µM (active)
CN1CCN(c2c(F)cc3c(=O)c(C(=O)O)cn4c3c2SCC4)CC1 | -4.3% | –

Compound | activity change, negative = cytotoxicity | Potency
CNCCc1ccccn1 | 0.251% | –
CC(=O)NCCCCCC(=O)O | 3.11% | –
CCCc1ncc(C[n+]2ccccc2C)c(N)n1 | 6.01% | –
CC(C)(C)CC(C)(C)c1ccc(O)c(-n2nc3ccccc3n2)c1 | -14.1% | –
CCN(CC)CCNC(=O)COc1ccc(OC)cc1 | -6.06% | –
COc1cc(C(=O)N2CCCCCCC2)cc(OC)c1OC | 10.8% | –
CCOC(=O)C(C#N)=C(c1ccccc1)c1ccccc1 | -1.81% | –
Cc1cc(-c2ccccc2)nnc1NCCN1CCOCC1 | -17.9% | –
CC[N+](C)(CC)CCOC(=O)C(O)(c1ccccc1)C1CCCCC1 (centres undefined) | -0.619% | –
C[C@@H](O)[C@H]1C(=O)N2C(C(=O)O)=C(S[C@@H]3CN[C@H](CNS(N)(=O)=O)C3)[C@H](C)[C@H]12 | 7.68% | –
CC(C)(C)NC[C@H](O)COc1nsnc1N1CCOCC1 | -6.78% | –
CC(=O)O[C@H]1C[C@@H]2CC[C@@H]3[C@H](CC[C@@]4(C)[C@H]3C[C@H]([N+]3(C)CCCCC3)[C@@H]4OC(C)=O)[C@@]2(C)C[C@@H]1N1CCCCC1 | -2.26% | –
CCCN(CCC)S(=O)(=O)c1ccc(C(=O)O)cc1 | 1.37% | –
CC(C)(C)NCC(O)COc1cccc2c1C[C@H](O)[C@H](O)C2 (some centres undefined) | 16.1% | –
NC(=O)C1(N2CCCCC2)CCN(CCCC(=O)c2ccc(F)cc2)CC1 | 6.82% | –
CC(=O)Nc1ncc([N+](=O)[O-])s1 | 14.4% | –
FC1(F)C(F)(F)C(F)(F)C2(F)C(F)(F)C(F)(F)C(F)(F)C(F)(F)C2(F)C1(F)F (centres undefined) | 6.22% | –
